This is a sample that favours compounds with a hit; in the whole collection about 2.1% have one here.
ARNT-TACC3 inh: disruptors of ARNT/TACC3 protein interaction, primary screen, biochemical, AlphaScreen, single concentration | hit rate 0.66% among 390,000 | AlphaScreen His-ARNT PAS-B/GST-TACC3 binding, luminescence; TACC3 fragment carries E629A point mutation | Transforming acidic coiled-coil-containing protein 3 (Homo sapiens), Q9Y6A5 | AID 623870, 2012 | inhibition, % at 9.99 µM;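 active = mean inhibition of replicates at least 50% and at least half of replicates each reaching 50%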;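 note: 0% = complete ARNT plus TACC3 wells and 100% = ARNT alone without TACC3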
ERAP1 inh: human ERAP1 aminopeptidase inhibitors, primary screen, biochemical, single point, plate reader. Endoplasmic reticulum aminopeptidase 1 (Homo sapiens), Q9NZ08. recombinant ERAP1, Leu-AMC fluorescence, 60 min. inhibition, % at 10.7 µM. hit rate 0.15% among 340,000. AID 652197, 2013;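 active = mean replicate inhibition of at least 30%, or all replicates individually reaching that 30% level; inactive = mean below 30% and not every replicate reaching it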;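 note: 0% = neutral control wells and 100% = L-leucinethiol positive control wells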
rRNA inh HTS: reduced GFP signal of wild-type E. coli, primary screen, bacterial rRNA inhibitor project, GFP/RFP fluorescence, OD600, single point; E. coli WT GFP vs humanized-ribosome RFP mutants, 24 h; hits give low values; DMSO median 0, no signal -100; GFP signal change (wild-type ribosome), % (no concentration beside the values); hit rate 1.6% among 350,000;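 active = significant combined selectivity score with lowered wild-type GFP, culture density cut under 30%, mutant RFP and density less affected; inactive = any of these conditions unmet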
F508del corr: F508del CFTR correction, initial screen, CFBE line, single point. activity (quench increase), % at 7.58 µM. hit rate 0.36% among 350,000. CFBE cells, YFP halide quenching; stimulated with forskolin plus potentiator P3; % fluorescence drop versus neutral controls;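 active = mean added fluorescence quench of at least 8% versus neutral control, with both replicates also reaching 8%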;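 note: cells transiently co-express mutant CFTR-F508del with the halide-sensitive YFP; corrector assay measuring rescue of mutant channel to the surface after 24 h compound exposure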
PvdQ inh: P. aeruginosa PvdQ acylase inhibitors, primary screen, biochemical, fluorescence, plate reader and imaging, single point | hit rate 0.063% among 340,000 | inhibition, % at 10 µM | PvdQ acylase [Pseudomonas aeruginosa LESB58] | AID 488965, 2010 | purified PvdQ acylase; in the data active = inhibition above about 30%, passing the limit was not always enough;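 note: 0% = vehicle neutral wells and 100% = reference inhibitor wells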
Active calls of the source: *; . = no result shown.

SMILES	ARNT-TACC3 inh	ERAP1 inh	rRNA inh HTS	F508del corr	PvdQ inh
O=C(N/N=C/c1cc([N+](=O)[O-])ccc1O)C1CC1	54*	-1	0	3	-9
Oc1ccc(N=Nc2ccc3c(c2)OCCO3)c(O)c1	-3	-1	-38*	1	24
Cc1ccccc1OCC(=O)N/N=C/c1cccc2cccnc12	65*	1	-6	6	1
COCn1cnc(-c2ccccc2)c1-c1ccccc1	-5	4	-28*	-2	1
C[C@H]1CN([C@@H](C)CO)C(=O)c2cc(NC(=O)C3CC3)ccc2O[C@@H]1CN(C)Cc1ccccc1	-1	-1	-1	3	.
Nc1c(C(=O)NCc2ccco2)nnn1Cc1ccccc1	3	.	.	.	0
O=C(CN1CC(=O)Oc2ccccc21)OCC(=O)c1cccc(Br)c1	73*	.	.	.	-8
c1ccc(-c2ccc(C3[C@H]4CNC[C@@H]3N4Cc3cccc(-c4ccncc4)c3)cc2)cc1 (stereo not given in full)	.	-3	-2	2	.
Cc1cc(C(=O)COc2ccc(Cl)cc2Br)c(C)n1C	-8	-4	-45*	-1	3
C/C=C(/C)C(=O)O[C@@H]1c2cc(OC)c(OC)c(OC)c2-c2c(cc3c(c2OC)OCO3)C[C@H](C)[C@]1(C)O	2	-2	7	-1	-4
O=C(C[C@H]1C[C@H]2c3cc(NC(=O)Nc4ccccc4)ccc3O[C@H]2[C@H](CO)O1)NCc1ccccc1	24	-5	1	2	.
COC(=O)C[C@H]1CC[C@@H]2[C@@H](COc3ccc(NC(=O)c4cnccn4)cc3C(=O)N2C)O1	.	.	-3	-1	.
CCC(=O)N(C)CCc1cc2c(c(OC)c1/C=N/NS(=O)(=O)c1ccc(C)cc1)OCO2	1	-4	-25*	1	5
O=C(Nc1ccc(S(=O)(=O)N2CCCC2)cc1)c1ccc(OCC2CCCO2)cc1 (stereo not given)	-1	2	-20*	-2	-10
CC(=O)N1CCc2cc(S(=O)(=O)N3c4ccccc4CC3C)ccc21 (stereo not given)	-2	3	11	10*	-7
Cc1ccc(C(=O)N/C(=C\c2ccco2)C(=O)NCCCn2ccnc2)cc1C	77*	-4	11	-3	-12
COC(=O)C(C)Sc1ncnc2c1c(-c1ccccc1)cn2-c1ccc(OC)cc1 (stereo not given)	49*	.	.	.	-12
COc1ccc(-c2csc(NC(=O)CC(NC(C)=O)c3ccccc3)n2)cc1OC (stereo not given)	2	0	-28*	1	1
Cc1ccc2c(c1)C1C3CCC(C3)C1S(=O)N2 (stereo not given)	-6	2	-4	0	57*
O=C(C1=C[C@@H](C2CC2)C[C@@H](OCCCCO)O1)N1CCCCCCC1	12	3	.	-2	.
CCCCCCCCCCCC1N=C(N)NC(CCCO)=C1C(=O)OC (stereo not given)	2	44*	.	-5	-5
COc1ccc(-n2sc3ccccc3c2=O)cc1	.	75*	-1	-6	.
Cc1onc(-c2ccccc2Cl)c1C(=O)O/N=C(\N)c1ccccc1	-8	-1	-4	0	-10
Oc1cccnc1CCc1ccccc1	-7	3	15	.	-13
CCOC(=O)c1c(OCC)[nH]c2c1cc(O)c1ccccc12	33*	.	.	.	2
SMILES	ARNT-TACC3 inh	ERAP1 inh	rRNA inh HTS	F508del corr	PvdQ inh
CC(C)NC(=O)Nc1ccc2c(c1)C(=O)N([C@@H](C)CO)C[C@H](C)[C@@H](CN(C)Cc1ccc(Cl)c(Cl)c1)OCCCC[C@@H](C)O2	.	0	0	0	.
CCCC(=O)NC(c1ccc(C(C)C)cc1)c1ccc2cccnc2c1O (stereo not given)	-2	-4	4	12*	-2
Cc1noc(C)c1NC(=O)N(C)C[C@H]1Oc2ccc(NS(=O)(=O)c3cn(C)cn3)cc2CC(=O)N([C@@H](C)CO)C[C@H]1C	-27	3	4	-3	.
CO[C@@H]1CN(C)C(=O)c2ccc(NS(C)(=O)=O)cc2OC[C@@H](C)N(Cc2ccccn2)C[C@H]1C	2	.	3	-2	.
O=C(CN1C(=O)/C(=C/c2cccc(Cl)c2)SC1=S)NC1C=CS(=O)(=O)C1 (stereo not given)	1	2	5	-2	0
COc1ccc(CN(C)C[C@H]2Oc3ccc(NC(=O)Nc4c(C)noc4C)cc3CC(=O)N([C@H](C)CO)C[C@H]2C)cc1	4	-1	6	2	.
COc1ccc(CCN2C(=O)CC(C(N)=O)SC2=Nc2ccccc2)cc1 (stereo not given)	-1	2	-27*	-2	-4
COc1ccc(-c2ccc(SCc3ccccn3)nn2)cc1OC	13	0	-17	3	-1
O=C(COC(=O)/C=C/c1ccccc1Cl)NC(=O)Cc1ccccc1	.	-3	-10	.	3
COCCN(CC(=O)Nc1cccc(C)c1C)C(=O)CN1C(=O)NC2(CCCCC2)C1=O	.	45*	11	1	-16
O=C(O)C(c1ccccc1)N1C(=O)/C(=C/c2cccs2)SC1=S (stereo not given)	65*	-3	-18	1	-7
Cc1cc(C)n(-c2nnc(C)n2N)n1	-14	.	.	.	-9
Cc1cccc(-n2cnc(C(=O)NNC(=S)Nc3ccc(Cl)cc3)c2)n1	67*	2	-42	2	-8
OC[C@@H]1CN(Cc2ccc(-c3ccccc3)cc2)C[C@H](n2cnc3c(NC4CC4)ncnc32)O1	.	-2	-3	8.6*	.
C[C@@H]1CN([C@H](C)CO)C(=O)c2cc(C#CC3(O)CCCC3)cnc2O[C@H]1CN(C)C(=O)Cc1ccncc1	0	-6	5	4	.
COc1cc(/C=C2/SC(=S)N(CC(=O)O)C2=O)ccc1OC(=O)c1cccs1	.	-4	-19*	4	1
CSCc1ccc(C(=O)OCc2nc3ccccc3s2)o1	6	0	-16*	0	-9
CC1CCC(C(C)C)C(OCC(O)C[N+]2(C)CCCCC2)C1 (stereo not given)	2	103*	.	2	4
Cc1nn2c(NCCCn3ccnc3)cc(C(C)C)nc2c1-c1ccccc1	38	0	-45*	-3	-4
COc1ccc(NC(=O)N(C)C[C@@H]2Oc3ncc(C#C[C@H](C)O)cc3C(=O)N([C@@H](C)CO)C[C@@H]2C)cc1	-4	2	3	-3	.
Cc1c(N/N=C(\C#N)C(=O)c2ccc(Cl)cc2)c(=O)n(-c2ccccc2)n1C	60*	.	.	.	-6
COc1ccc2c3c(n(C)c2c1)[C@@H](CO)N(C(=O)C1CCOCC1)CC31CCN(C(=O)C2CC2)CC1	.	1	-2	2	.
O=C(Nc1cccc(Cl)c1N1CCCC1)c1ccc([N+](=O)[O-])o1	1	-1	1	2	-2

Bioassay records deposited in PubChem by Broad Institute.
